Measured values reported in PubChem BioAssay.
Values without a mark were called inactive. Activity calls are given as the source filed them.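 The calls were made as follows, unless noted: active = inhibition above 50%; inactive = the rest.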

Test: antimalarial activity against Dd2 strain (AID 2302;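 active = growth inhibition above 50% at the single 2 µM test dose, taken to imply half-maximal potency below 2 µM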;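 also: 0% = DMSO untreated growth and 100% = chloroquine plus artemisinin killed control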)
Details: P. falciparum Dd2 in RBCs, LDH growth readout, 72 h; at 2 µM; active compounds read high

Row | Structure (SMILES) | growth inhibition
1 | COc1cc(Nc2nccc(N3CCC(NC(=O)Nc4ccc5c(c4)OCO5)C3)n2)cc(OC)c1OC (stereo unspecified) | 74% (active)
2 | N#Cc1ccc(C2CCN(CC[C@H](N)Cc3ccc(Cl)s3)CC2)cc1 | 30%
3 | COc1ccc(N2CCN(c3nc(Nc4ccc(NC(C)=O)cc4)nc(N4CCCC4)n3)CC2)cc1 | 38%
4 | CCc1ccc(OCCCON2C(N)=NC(N)=NC2(C)C)cc1 | 95% (active)
5 | CC(C)C(C(=O)n1ncc2c3c(N)nc(N)nc3ccc21)C(C)C | 8%
6 | CC(C)CCNCc1ccc(OCc2cccc(COc3ccc(CNCCC(C)C)cc3I)c2)c(I)c1 | 49%
7 | COc1cc(OC)c(NC(=O)Nc2ccnc3ccccc23)cc1Cl | 9%
8 | CCC(O)(C#Cc1c(C)nc(N)nc1N)CC | -5%
9 | CC(=O)N(C)/N=C/[C@H](CCc1ccccc1)NC(=O)[C@H](CC(C)C)NC(=O)c1cccc(OCCN2CCOCC2)c1 | 65% (active)
10 | N#Cc1ccc(-c2ccc(C(=O)NCCCCN3CC=C(c4ccc5c(c4OCC4CC4)CCCC5)CC3)cc2)cc1 | 83% (active)
11 | CCn1c(Sc2ccc([N+](=O)[O-])c(C#N)c2)nnc1-c1cccc(Cl)c1 | 22%
12 | CCOC(=O)C1CCN(CCOc2cc(NC(=O)/C=C/c3ccccc3Cl)ccc2Br)CC1 | 29%
13 | Cc1cc(N2CCN(C)CC2)nc2ccc(NC(=O)Cc3cccc(C(F)(F)F)c3)cc12 | 51% (active)
14 | N#Cc1ccc(NC(=NCCc2c[nH]c3ccccc23)Nc2ccc(-c3ccccc3)cc2)c(O)c1 | 75% (active)
15 | O=C(/C=C/c1ccc(Cl)c(Cl)c1)N1CCC(CN2CCC(Cc3nc4ccccc4[nH]3)CC2)CC1 | 95% (active)
16 | CC(C)C1=C[C@H]2C[C@]3(C4OCCO4)[C@@H]4CC[C@@H](C)[C@H]4C[C@@]2(C(=O)OCC2COCO2)[C@]13C(=O)OC(c1ccccc1)c1ccccc1 (stereo partly specified) | 96% (active)
17 | COc1cccc(NC(=O)COc2ccc(C(=O)Nc3nc4ccccc4[nH]3)cc2)c1 | 29%
18 | O=C(Nc1ccc(OC2CCN(Cc3ccc(F)cc3)C2)c(Cl)c1)c1ccco1 (stereo unspecified) | 97% (active)
19 | Cc1ccc2c(NN=Cc3ccc(Cl)cc3)cc(C)nc2c1 | 34%
20 | S=C(NN=Cc1ccccn1)NC1C[C@H]2C=C[C@@H]1C2 (stereo partly specified) | 96% (active)
21 | Cc1ccc(C)c(S(=O)(=O)Nc2ccc(Br)cc2C(=O)Nc2cccc(C(F)(F)F)c2)c1 | 98% (active)
22 | CN(CCN(C)CC(O)c1ccc(Cl)c(Cl)c1)CC(O)c1ccc(Cl)c(Cl)c1 (stereo unspecified) | 73% (active)
23 | O=c1c2ccccc2[nH]c2cc(Cl)ccc12 | 86% (active)
24 | CCC[C@@H]([C@@H](CC1CCC(C)CC1)C(=O)N[C@@H](CCCNc1ncccn1)C(=O)Nc1nccs1)N(O)C=O (stereo partly specified) | 98% (active)
25 | CCn1c2ccccc2c2cc(C=NNc3cc(C)nc4ccccc34)ccc21 | 97% (active)
26 | c1ccc2[nH]c(-c3ccc(-c4ccc(CN5CCC(N6CCCCC6)CC5)cc4)s3)nc2c1 | 100% (active)

Test: human hepatoma cell viability loss – ATP luminescence, cytotoxicity control for P. falciparum antimalarial project, primary screen (AID 2303);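 also: 0% = DMSO wells and 100% = digitonin-killed cells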
Details: HepG2 viability, 24-48 h, at 10 µM, active compounds read high

Row | Structure (SMILES) | inhibition
27 | O=C(N[C@@H](Cc1ccccc1)C(=O)NCCN1CCCCC1)c1ccc(O)c(-c2cccc(C(F)(F)F)c2)c1 | 0%
28 | Cc1cc(N(C)C)nc(Nc2ccc(NC(=O)c3ccc(Br)o3)cc2)n1 | 1%
29 | N#Cc1ccc(N[C@@H](CC2CCCCC2)C(=O)NCc2cc(F)c(F)cc2F)c2ccccc12 | 12%
30 | O=C(c1cccs1)N1N=C(c2cccs2)CC1c1cccc([N+](=O)[O-])c1 (stereo unspecified) | 5%
31 | O=C(Nc1cccc(Cl)c1Cl)N[C@H]1CCN(CCCCCNC(=O)[C@@H]2C[C@H]2c2ccc(Cl)c(Cl)c2)C1 | 40%
32 | Clc1cc(Cl)c2cc(CNCCCNc3ccc4ccccc4n3)[nH]c2c1 | 98% (active)
33 | Cn1cnc2c(Nc3ccncc3)nc(-c3ccc4ccccc4c3)nc21 | 55% (active)
34 | O=C(Nc1cccc(-c2ccc(-c3nc4ccc(C(F)(F)F)cc4[nH]3)cc2)c1)c1ccncc1 | 79% (active)
35 | Oc1ccc(CCNCCCCCCNCCc2ccc(Cl)cc2)c(Cl)c1O | 23%
36 | COC(=O)c1cccc(CNCc2ccc(-c3ccc(-c4nc5c(C)cccc5[nH]4)cc3)cc2)c1 | 17%
37 | O=C(c1cc2ccccc2o1)N1CCc2cc3nccc(N4CCN5CCC[C@H]5C4)c3cc21 | 62% (active)
38 | CN1CCC(N2CCN(Cc3cccc(-c4cccc(-c5nc6ccccc6[nH]5)c4)c3)CC2)CC1 | 19%
39 | CCCc1cc(C)ccc1OCCCON1C(NC(=O)OCC)=NC(NC(=O)OCC)=NC1(C)C | 62% (active)
40 | CCC(CC(C)C(=O)O)=C(c1ccccc1)c1ccccc1 (stereo unspecified) | 12%
41 | COc1cc(Nc2nccc(N3CCC(NC(=O)Nc4ccc5c(c4)OCO5)C3)n2)cc(OC)c1OC (stereo unspecified) | 9%
42 | N#Cc1ccc(C2CCN(CC[C@H](N)Cc3ccc(Cl)s3)CC2)cc1 | 31%
43 | COc1ccc(N2CCN(c3nc(Nc4ccc(NC(C)=O)cc4)nc(N4CCCC4)n3)CC2)cc1 | -7%
44 | CCc1ccc(OCCCON2C(N)=NC(N)=NC2(C)C)cc1 | 64% (active)
45 | CC(C)C(C(=O)n1ncc2c3c(N)nc(N)nc3ccc21)C(C)C | 67% (active)
46 | CC(C)CCNCc1ccc(OCc2cccc(COc3ccc(CNCCC(C)C)cc3I)c2)c(I)c1 | 99% (active)

Row | Structure (SMILES) | inhibition
47 | COc1cc(OC)c(NC(=O)Nc2ccnc3ccccc23)cc1Cl | 19%
48 | CCC(O)(C#Cc1c(C)nc(N)nc1N)CC | 63% (active)
49 | CC(=O)N(C)/N=C/[C@H](CCc1ccccc1)NC(=O)[C@H](CC(C)C)NC(=O)c1cccc(OCCN2CCOCC2)c1 | 5%
50 | N#Cc1ccc(-c2ccc(C(=O)NCCCCN3CC=C(c4ccc5c(c4OCC4CC4)CCCC5)CC3)cc2)cc1 | 22%
51 | CCn1c(Sc2ccc([N+](=O)[O-])c(C#N)c2)nnc1-c1cccc(Cl)c1 | 8%
52 | CCOC(=O)C1CCN(CCOc2cc(NC(=O)/C=C/c3ccccc3Cl)ccc2Br)CC1 | 6%
53 | Cc1cc(N2CCN(C)CC2)nc2ccc(NC(=O)Cc3cccc(C(F)(F)F)c3)cc12 | 26%
54 | N#Cc1ccc(NC(=NCCc2c[nH]c3ccccc23)Nc2ccc(-c3ccccc3)cc2)c(O)c1 | 6%
55 | O=C(/C=C/c1ccc(Cl)c(Cl)c1)N1CCC(CN2CCC(Cc3nc4ccccc4[nH]3)CC2)CC1 | 34%
56 | CC(C)C1=C[C@H]2C[C@]3(C4OCCO4)[C@@H]4CC[C@@H](C)[C@H]4C[C@@]2(C(=O)OCC2COCO2)[C@]13C(=O)OC(c1ccccc1)c1ccccc1 (stereo partly specified) | 2%
57 | COc1cccc(NC(=O)COc2ccc(C(=O)Nc3nc4ccccc4[nH]3)cc2)c1 | 19%
58 | O=C(Nc1ccc(OC2CCN(Cc3ccc(F)cc3)C2)c(Cl)c1)c1ccco1 (stereo unspecified) | 9%
59 | Cc1ccc2c(NN=Cc3ccc(Cl)cc3)cc(C)nc2c1 | -1%
60 | S=C(NN=Cc1ccccn1)NC1C[C@H]2C=C[C@@H]1C2 (stereo partly specified) | 51% (active)
61 | Cc1ccc(C)c(S(=O)(=O)Nc2ccc(Br)cc2C(=O)Nc2cccc(C(F)(F)F)c2)c1 | 56% (active)
62 | CN(CCN(C)CC(O)c1ccc(Cl)c(Cl)c1)CC(O)c1ccc(Cl)c(Cl)c1 (stereo unspecified) | 22%
63 | O=c1c2ccccc2[nH]c2cc(Cl)ccc12 | 24%
64 | CCC[C@@H]([C@@H](CC1CCC(C)CC1)C(=O)N[C@@H](CCCNc1ncccn1)C(=O)Nc1nccs1)N(O)C=O (stereo partly specified) | 10%
65 | CCn1c2ccccc2c2cc(C=NNc3cc(C)nc4ccccc34)ccc21 | 19%
66 | c1ccc2[nH]c(-c3ccc(-c4ccc(CN5CCC(N6CCCCC6)CC5)cc4)s3)nc2c1 | 26%
